Compounds with a hit are over-represented: about 9.6% of the library has one in this group of screens.
PostGolgi yeast = phenotypic screen on post-Golgi transport, primary screen; inhibition, % at 10 µM; hit rate 0.9% among 98,000; post-Golgi transport phenotypic cell assay;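 also: yeast cells grown in 1536-well plates; yeast grown about 18 h at 30C before absorbance read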
PLAP activator = PLAP enzyme activators, biochemical, luminescence, HTS; AID 696, 2007; purified PLAP enzyme, luminescent substrate read-out; stronger effect = higher value; activation fold at 20 µM; hit rate 1.2% among 96,000; in the data active = activation fold above about 2
PostGolgi ctrl = growth inhibition of yeast control strain, primary screen, counter-screen for post-Golgi transport modulator project. efflux-deficient yeast background strain, growth absorbance A615, 16 h. inhibition, % at 10 µM. hit rate 5% among 98,000
Cav3 T inh = Cav3.2 calcium influx blockers – cell-based, Fluo-4 calcium fluorescence, FDSS, MLSMR library, primary screen; Voltage-dependent T-type calcium channel subunit alpha-1H (Homo sapiens), O95180; Cav3.2-expressing cells; stronger effect = lower value; B-score at 10 µM; hit rate 4% among 100,000; AID 449739, 2010;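 active = single-dose well whose peak fluorescence ratio is a statistical outlier from its plate by either plate-standardised score or position-corrected B-score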
DAT uptake mod = changed hDAT dopamine uptake under cocaine IC80, either direction, primary screen, cocaine antagonist project, cell-based, LLC-PK1 hDAT, [14C]-dopamine uptake, MLSMR. LLC-PK1 hDAT cells, [14C]-dopamine uptake with cocaine IC80; actives deviate in either direction. hit rate 1.3% among 110,000. B-score at 10 µM. Sodium-dependent dopamine transporter (Homo sapiens), Q01959;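 active = Z score or B-score, a plate-position-corrected score, falls beyond the plate's 99.7% confidence bounds, in either direction; inactive = both scores lie inside the 99.7% bounds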;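 also: scored against the spread of the other compound wells on the same plate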
Target sequence (Q01959 whole entry, looked up): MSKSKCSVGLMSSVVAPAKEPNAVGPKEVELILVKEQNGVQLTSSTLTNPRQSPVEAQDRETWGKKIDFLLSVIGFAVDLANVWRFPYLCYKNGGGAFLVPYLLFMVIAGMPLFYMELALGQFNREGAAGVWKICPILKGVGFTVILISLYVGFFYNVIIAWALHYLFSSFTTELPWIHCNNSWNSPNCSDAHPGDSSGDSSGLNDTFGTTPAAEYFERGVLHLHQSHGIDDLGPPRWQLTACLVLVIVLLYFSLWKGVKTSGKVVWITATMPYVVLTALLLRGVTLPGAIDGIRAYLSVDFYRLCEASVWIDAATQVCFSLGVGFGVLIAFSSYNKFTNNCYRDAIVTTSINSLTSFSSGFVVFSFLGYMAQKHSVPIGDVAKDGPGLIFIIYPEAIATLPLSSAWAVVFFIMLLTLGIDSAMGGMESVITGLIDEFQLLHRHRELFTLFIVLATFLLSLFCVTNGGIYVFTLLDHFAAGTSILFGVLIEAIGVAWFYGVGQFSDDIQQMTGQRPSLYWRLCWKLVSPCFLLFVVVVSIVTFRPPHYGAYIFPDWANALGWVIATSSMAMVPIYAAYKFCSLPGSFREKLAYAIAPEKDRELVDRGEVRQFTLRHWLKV
* hit, by the source's call; nt = not tested or not shown; ! = not confirmed by another sample. Rule as the data show it, unless noted: active = inhibition above about 30%; inactive = the rest.

SMILES	PostGolgi yeast	PLAP activator	PostGolgi ctrl	Cav3 T inh	DAT uptake mod
COc1cccc2c1OC1(C)CC2NC(=O)N1c1cccc(C(=O)Nc2ccc3c(c2)OCCO3)c1 (stereo not given)	2	1.7	5	0.092	1.8
COc1ccc(C2C=C(c3ccc(C)cc3)Nc3ncnn32)cc1 (stereo not given)	1	1.3	7	nt	nt
Cc1ccc(C)c(NC(=O)CSc2nnc(-c3ccccc3C)o2)c1	0	0.8	21	-5.5*	0.1
CCCCCCn1c(N2CCN(c3ccccc3)CC2)nc2c1c(=O)[nH]c(=O)n2C	2	nt	26	-5.7*	-0.1
CCOC(=O)c1ccc(Oc2nc(NC(C)(C)C)nc(N(C)C)n2)cc1	-12	1.7	13	-7.1*	0.58
O=C(NC12CC3CC(CC(C3)C1)C2)c1ccc(COc2ccc(Cl)cc2[N+](=O)[O-])o1	4	1.2	51*	-2	-0.94
N#Cc1ccc(Nc2ccccc2)c(N)c1	-5	0.9	7	-0.53	-0.38
CCCc1c(O)c2ccccc2[nH]c1=O	10	0.9	4	0.11	-1.3
CCc1ccc(NC(=O)N(CCCN2CCOCC2)C(C)c2cc3cccc(OC)c3o2)cc1 (stereo not given)	-5	1.3	8	-4.9	2.1
Cc1ccc([N+](=O)[O-])cc1N/C=C1\CCc2ccccc2C1=O	7	1	-2	-0.72	-0.21
Cc1ccc(O)c(-c2cc(-c3cccc(F)c3)n[nH]2)c1	12	1.8	70*	-0.31	0.031
Cc1cc(C)cc(NC(=O)NCc2nnc(SCc3ccccc3)n2C)c1	9	1.3	8	-4.3*	-0.79
Cc1[nH]nc(-c2ccc(O)c(C)c2O)c1Oc1ccccc1	2	0.5	38*	-4.8	0.89
Cn1c(=O)c2cc(S(=O)(=O)NCCC(=O)NCCc3ccc(Cl)cc3)ccc2n(C)c1=O	-5	1.2	-8	-0.35	-0.84
Cc1cc(NS(=O)(=O)c2ccc(N)cc2)no1	nt	nt	nt	-0.18	0.036
CCOC(=O)c1c(-c2ccccc2)nc2ccc(C)cn12	-36	0.9	31*	-0.031	0.29
CC(C)[C@H](NS(=O)(=O)c1ccccc1)C(=O)OCn1nnc2ccccc2c1=O	9	0.9	13	-0.35	0.087
CCC(=O)Nc1cc(-c2nn(C)c(=O)c3ccccc23)ccc1N1CCOCC1	8	2*	-9	nt	nt
COC(=O)Nc1ccc(S(=O)(=O)N2CCC(Cc3ccccc3)CC2)cc1	3	1.4	35*	-2.7	0.27
N#CCCN1CCN(CCC#N)CC1	0	0.7	9	0.88	-0.46
O=C(CSCc1ccccc1)N1CCN(Cc2ccc3c(c2)OCO3)CC1	nt	nt	nt	-0.018	0.68
Cn1cccc1Cc1nnc(SCC(=O)Nc2cccc(F)c2)n1CCc1ccccc1	-3	1.7	3	-0.091	2.1*
C#Cc1ccc([C@H]2C=C(C(=O)NC3CC3)O[C@@H](OCC)[C@@H]2CCCO)cc1	nt	nt	nt	1.1	-0.031
Cc1ccc(-c2ccc(/C=N/n3cnnc3)o2)cc1Cl	80*	0.9	60*	1.2	-0.58
COc1ncccc1-c1nnn(-c2ccccc2)n1	nt	nt	nt	0.035	0.26
SMILES	PostGolgi yeast	PLAP activator	PostGolgi ctrl	Cav3 T inh	DAT uptake mod
COc1ccc(CCNC(=O)c2cc(C(C)C)on2)cc1OC	0	1.1	-3	-1.2	-1.2
O=C(c1ccco1)N1CCN(C(=O)c2ccc(COc3ccc(Cl)cc3Cl)o2)CC1	nt	nt	nt	-5.8*	2.6
N#CCSc1nnc(Cc2cccs2)n1C1CCCCC1	13	0.9	3	0.22	0.058
CC(CCc1ccco1)NC(=O)c1cc2c(-c3ccccc3F)nn(C)c2s1 (stereo not given)	-5	1.6	10	-2.7	2.9*
Cc1ccc(S(=O)(=O)NNc2ccccc2)cc1	-6	0.8	19	-0.15	-1.6
N#CCSc1n[nH]c2nc3c(c(=O)n12)C1(CCCC1)Cc1ccccc1-3	1	1	21	-0.67	-0.21
Cc1ccc(C(=O)Nc2nc3ccccc3n2CCN2CCCC2)cc1	0	2.8*	-13	nt	1.1
Cc1ccc(S(=O)(=O)NC(C)C(c2cccs2)N2CCN(c3ccccc3)CC2)cc1 (stereo not given)	-9	1.1	47*	-2.9	0.4
CCOC(=O)c1ccc(N2C(=O)CC(N(Cc3ccc4c(c3)OCO4)C(=O)Nc3ccccc3)C2=O)cc1 (stereo not given)	-5	2*	13	-3.9	1
CCCCCCN1C2=NCCN2c2ccccc21	32*	0.9	5	-0.086	1.7
O=C(c1cc2n(n1)C(C(F)(F)F)CC(c1ccc(F)cc1)N2)N1CCCC1 (stereo not given)	1	1.3	11	0.25	-0.35
O=C(CSc1nc(C2CCCCC2)n(-c2ccccc2)n1)NCCN1C(=O)CSC1=O	0	2*	1	-0.63	2.3
C=CCN1C=CC(=C/C=C(/C#N)C(=O)OCC)C=C1	nt	nt	nt	-6.4*	-2.6*
CCOC(=O)CSc1nnc([C@H](Cc2ccccc2)NC(=O)OC(C)(C)C)o1	2	1.3	-2	-0.56	0.34
Nc1nc(-c2cccc(NS(=O)(=O)c3ccccc3)c2)cs1	0	1.1	4	-1.6	-0.64
CCOC(=O)C(NC(=O)c1ccc(F)cc1)(Nc1nnc(C)s1)C(F)(F)F (stereo not given)	1	0.9	30*	0.45	0.0049
O=C1N2c3ccccc3CCc3cccc(c32)C1(O)C(F)(F)F (stereo not given)	1	1.1	50*	-5.6*	-2.2
CCCSc1oc(-c2ccco2)nc1S(=O)(=O)c1ccccc1	15	1.2	33*	-2.1	0.64
O=C(NC1CCCCC1)c1ccc(Cn2cc(Br)cn2)o1	-6	0.9	14	0.023	0.62
CC1CCc2nn(CC(=O)NC3CCCC(C)C3C)cc2C1 (stereo not given)	7	1.1	17	-0.76	-0.016
CCCCCn1c(CN2CCN(c3cccc(Cl)c3)CC2)nc2c1c(=O)[nH]c(=O)n2C	2	1.9	45*	-1.5	0.65
Cn1c(=O)n(CCCOc2ccc(Br)cc2)c2ccccc21	-1	1.2	39*	-4.4	-0.44
CCN(CC)CCn1c2ccccc2c2cnc(N)c(C#N)c21	2	1.1	52*	1.4	0.34
CC(C)c1ccc(C(=O)CC2(O)C(=O)N(CN3CCOCC3)c3ccccc32)cc1 (stereo not given)	-7	1	0	-5.8*	0.44
COc1ccc(CC(=O)NC2CCN(CC(=O)Nc3ccc4c(c3)OCCO4)CC2)cc1OC	-8	1	37*	0.81	0.43
